Experimental data published in PubChem BioAssay AID488922 (Johns Hopkins Ion Channel Center, 2010).
The whole screen tested about 310,000 compounds, of which about 3,800 (1.2%) were called active.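 Rule for the calls: active = ratio B-score over 3 SD below the library mean, with starting fluorescence within 5 SD of its mean; inactive = the rest, inconclusive results apart.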 Shown is part of a subset that was picked to be rich in actives.

Target: Potassium channel subfamily K member 9 (Homo sapiens) (UniProt Q9NPC2)
Test: KCNK9 potassium channel inhibitors, primary screen, HEK293 cells, thallium flux (AID 488922);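 for B-score: negative B-score means less thallium flux so channel inhibition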
Settings: HEK293 KCNK9, FluxOR thallium flux fluorescence, at 10 µM; hits give low values

Chain of Potassium channel subfamily K member 9 (Homo sapiens) (Q9NPC2 whole entry, looked up): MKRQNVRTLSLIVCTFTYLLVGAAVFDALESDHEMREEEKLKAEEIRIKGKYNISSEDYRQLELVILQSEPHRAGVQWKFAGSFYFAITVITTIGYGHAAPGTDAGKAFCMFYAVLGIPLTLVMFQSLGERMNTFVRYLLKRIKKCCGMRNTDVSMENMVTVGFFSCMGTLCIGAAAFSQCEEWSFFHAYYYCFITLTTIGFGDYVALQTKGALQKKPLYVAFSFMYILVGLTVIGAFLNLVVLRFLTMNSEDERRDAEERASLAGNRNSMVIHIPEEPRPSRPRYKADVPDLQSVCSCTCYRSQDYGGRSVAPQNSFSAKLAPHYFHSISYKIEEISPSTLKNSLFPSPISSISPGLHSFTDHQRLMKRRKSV

SMILES	B-score
O=C(CSc1nc(-c2ccccc2)cs1)Nc1cccc([N+](=O)[O-])c1	-7.08 (active)
CCCCNC(=O)N1CCN(S(C)(=O)=O)CC1	inactive
COc1ccc(N2CCN(C(=O)CNC(=O)c3ccc(Br)o3)CC2)cc1	inactive
COc1cccc(CNc2nc3nc4c(c(=O)n3[nH]2)CCC4)c1	inactive
Cc1c(C(=O)N2CCCc3ccccc32)sc2nc(-c3ccccc3)cn12	-6.69 (active)
COc1ccc(N2C(=O)c3ccccc3NC2c2ccc(OC)c(CN3CCOCC3)c2)cc1 (stereo not given)	inactive
COc1ccc(Cl)cc1NC(=O)CCN1CCOCC1	inactive
CCN(CC)CC1(O)CCN(C(=O)c2ccc(Cl)c(Cl)c2)CC1	inactive
Cc1cc2ccccn2c1C(=O)c1cccc(S(=O)(=O)N2CCOCC2)c1	inactive
O=C(c1cc2sccc2n1Cc1ccc(F)cc1)N1CCc2ccccc21	inactive
COc1cc(CCC(=O)N2CCN(c3ccccc3Cl)CC2)cc(OC)c1OC	inactive
COc1cc(NC(=O)c2ccccc2)c(OC)cc1NC(=O)Cc1ccccc1	inactive
CCOC(=O)N1CCC(N(CCOC)C(=O)Nc2ccc(C)c(C)c2)CC1	inactive
COc1cc(-c2nnc(Cn3cc(C(F)(F)F)ccc3=O)o2)cc(OC)c1OC	inactive
N#Cc1nc(Cc2cccc3ccccc23)oc1NCc1ccc2c(c1)OCO2	-11.2 (active)
COc1ccc(-c2cnc(SCCNC(=O)c3ccc4c(c3)OCO4)[nH]2)cc1	inactive
COc1ccc(CN2CCC(c3nc4ccc(Cl)cc4[nH]3)CC2)cc1	inactive
Fc1ccc(/C=N/Nc2nc(-c3cccnc3)nc3ccccc23)cc1	inactive
Cc1ccc2nc(COc3ccc(N(C)S(=O)(=O)c4ccccc4)cc3)cc(=O)n2c1	inactive
CN(C)Cc1ccccc1C1(O)c2ccccc2CSc2ccccc21 (stereo not given)	-6.84 (active)
O=C(Nc1cc(Cl)cc(Cl)c1)C(NCCCO)c1ccccc1 (stereo not given)	-8.3 (active)
CCCC(c1nnnn1C(C)(C)C)N1CCN(Cc2ccccc2)CC1 (stereo not given)	inactive
COc1ccc(-n2ncc3c2CC(C)(C)CC3NC(=O)CCc2c(C)noc2C)cc1 (stereo not given)	inactive
CCC(C)C(=O)Nc1ccccc1N1CCN(c2ccc(F)cc2)CC1 (stereo not given)	inactive
CC1(C)CC(=O)C(C2c3ccccc3S(=O)(=O)c3ccccc32)C(=O)C1	inactive
O=C(NCCc1ccccc1)c1ccc2c(c1)N(Cc1ccccc1)CCS2	-9.05 (active)
CCCCCC(O)c1cccc(OCc2ccc3ccccc3n2)c1 (stereo not given)	-16.3 (active)
CN(c1ccccc1)c1ccc(/C=c2\s/c(=C(/C#N)C(=O)C(C)(C)C)n(Cc3ccco3)c2=O)cc1	inactive

SMILES	B-score
Cc1cc(C)n2nc(CNS(=O)(=O)c3c(F)c(F)c(F)c(F)c3F)nc2n1	inactive
Cc1ccc(S(=O)(=O)N(CCCN(C)C)Cc2ccc3c(c2)OCO3)cc1	inactive
COc1cccc(C(O)c2nc3ccccc3n2C)c1 (stereo not given)	inactive
O=[N+]([O-])/C=C/c1ccc2c(ccn2Cc2ccccc2)c1	-9.63 (active)
COc1cccc(N2CC(NC(=O)c3ccc4ccccc4c3)CC2=O)c1 (stereo not given)	inactive
COc1ccc(-c2nc3n(c(=O)c2C#N)CCS3)c(OC)c1	inactive
C=CCSc1nc(Cc2ccc(Cl)cc2)nc2ccccc12	inactive
CC(OC(=O)c1ccc(NS(=O)(=O)c2ccc3[nH]c(=O)[nH]c3c2)cc1)C(=O)Nc1cccc(Cl)c1Cl (stereo not given)	inactive
CN(c1ccc(OCC(=O)O)cc1)S(=O)(=O)c1ccc2ccccc2c1	inactive
Fc1ccc(Cn2nnnc2C(c2cccs2)N2CCCCCC2)cc1 (stereo not given)	-13.1 (active)
CC(/C=N/NC(=O)c1cc(-c2ccc3ccccc3c2)n[nH]1)=C\c1ccco1	-6.63 (active)
O=C(COC(=O)c1ccc[nH]c1=O)Nc1ccc2c(c1)OC(F)(F)O2	inactive
O=C(NC(=S)Nc1ccc(Cl)cc1Cl)C1CC1	inactive
Cc1ccc(C(=O)N(CC(=O)NC2CCCC2)c2ccc(F)cc2)s1	inactive
CC1(C)C2CC[C@]3(C)C(CC=C4[C@@H]5C[C@@](C)(CO)CC[C@]5(C(=O)O)CC[C@]43C)[C@@]2(C)CC[C@@H]1O (stereo not given in full)	inactive
COCCNc1ncnc2c1nc1n2CCCC1	inactive
CCOc1ccc(C2c3[nH]c4ccccc4c3CCN2Cc2cn(CC)nc2C)cc1 (stereo not given)	inactive
Cc1cc(C)c2[nH]c(=O)c(C(c3nnnn3Cc3ccc4c(c3)OCO4)N3CCCC3)cc2c1 (stereo not given)	inactive
COc1cccc(NC(=S)NCCCN2CCOCC2)c1	inactive
O=C(COC(=O)/C(=C/c1cccs1)c1cccs1)NCc1ccccc1Cl	-9.72 (active)
O=C(N/C(=C\c1ccc([N+](=O)[O-])cc1)C(=O)N1CCCCC1)c1ccco1	inactive
CCOC(=O)C1=C(C)Nc2sc(C(=O)c3ccc(Br)cc3)c(N)c2C1c1ccc(C(=O)OC)cc1 (stereo not given)	-9.37 (active)
Cc1ccc(S(=O)(=O)N(C)CC(=O)NCCc2c[nH]c3ccccc23)cc1	inactive
COc1ccccc1N1N=C(c2cccs2)CC1c1ccccc1 (stereo not given)	inactive
Cc1[nH]nc(SCC(=O)NCC(C)C)c1[N+](=O)[O-]	inactive
CCCC(=O)Nc1ccccc1N1CCN(C(=O)c2ccccc2)CC1	inactive
COc1ccc(N(CCC#N)S(=O)(=O)c2ccc(Cl)cc2)cc1	inactive
